PubChem BioAssay (NCI)
About 83,000 compounds went through this panel and 20% of them were active in at least one assay; those are over-represented in the sample as a whole.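 A percent growth of 40 corresponds to 60% growth inhibition; 0 means no net growth; -100 means all cells died. Active threshold: below 10.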 Unmarked numbers belong to inactive results. The source made the active and inactive calls.

These compounds were tested on NCI/ADR-RES ovarian (assay: NCI-60 one-dose screen, 48 h (100 = growth as untreated, 0 = no growth, -100 = all killed)). Conditions: 10 µM unless noted.

| SMILES | growth |
| --- | --- |
| COc1c(B(O)O)cccc1-c1nc2ccc3[nH]ncc3c2c2c1C1CCC2C1 (stereo unspecified) | 78.8% |
| O=C(Nc1ccc(Cl)cc1F)c1cc(F)ccc1O | 7.19% (active) |
| O=c1oc2ccc(I)cc2c(=O)n1-c1ccc(I)cc1F | 9.94% (active) |
| NCCNc1nc2ccc(F)cc2c2c(=O)c3cc(F)ccc3sc12 | 61.7% |
| O=C(Nc1ccc(Br)cc1F)c1cc(F)ccc1O | 9.89% (active) |
| O=C1c2cc(I)ccc2Oc2cc([N+](=O)[O-])ccc2N1c1ccc(Cl)cc1F | 89.7% |
| CC1=C(C(=O)OCC2CCN(C(=O)OC(C)(C)C)CC2)[C@H](c2cccc(Br)c2)C2=C(CC(C)(C)CC2=O)N1 | 25.3% |
| O=C(c1ccccc1)N(C(=S)NCCc1ccc(Cl)cc1)c1ccc(Cl)cc1 | 101% |
| O=c1oc2ccc(Br)cc2c(=O)n1-c1ccc(F)cc1F | 5.44% (active) |
| O=C(Nc1ccc(Br)cc1F)c1cc(I)ccc1O | 4.84% (active) |
| O=c1oc2ccc(Cl)cc2c(=O)n1-c1cc(C(F)(F)F)cc(C(F)(F)F)c1 | 5.39% (active) |
| O=c1oc2ccc(Br)cc2c(=O)n1-c1ccc(I)cc1F | 9.96% (active) |
| O=c1oc2ccc(-c3ccc(F)cc3F)cc2c(=O)n1-c1cccc(C(F)(F)F)c1 | 7.17% (active) |
| O=c1oc2ccc(F)cc2c(=O)n1-c1ccc(Br)cc1F | 6.34% (active) |
| O=c1oc2ccc(I)cc2c(=O)n1-c1ccc(Br)cc1F | 7.59% (active) |
| Nc1cccc(Nc2cc(S(=O)(=O)O)c(N)c3c2C(=O)c2ccccc2C3=O)c1 | 106% |
